# Calpain2 inh: inhibitors of pig calpain II, primary screen, biochemical, fluorogenic peptide substrate, 1536-well | AID 1236, 2008 | 0.37% of 220,000 active | purified calpain II, 30 min | inhibition, % at 16 µM;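 active means inhibition above about 50%, limit read from the data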
# HMGR II inh: inhibitors of E. faecalis class II HMGR, primary screen, biochemical, Enterococcus faecalis; inhibition, % at 10 µM; 0.41% of 190,000 active; HMG-CoA reductase (Enterococcus faecalis, mvaE); purified E. faecalis HMGR, NADPH absorbance 340 nm kinetic;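 active means inhibition above a set limit, the median over all tested compounds plus 3 SD, cut at about 9.5% in these data; inconclusive means no clear call, values can overlap the other calls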;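 further: enzyme runs in reverse so mevalonate oxidation gives rising NADPH absorbance; 0% = complete reaction with DMSO and 100% = background rate lacking mevalonate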
# ROMK mod: ROMK potassium channel modulators, primary screen, cell-based, thallium flux, MLSMR library. B-score at 10 µM. ATP-sensitive inward rectifier potassium channel 1 (Homo sapiens), P48048. AID 1918, 2009. 2% of 130,000 active. Tet-inducible ROMK, thallium flux fluorescence; actives lie on both sides;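 active means signal ratio slope over the read window, or its plate-corrected B-score, at least 3 SD from the plate mean, either direction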;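 further: B-score of the F/F0 ratio slope over 7 to 12 s after thallium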
# Target sequence (P48048 whole entry, looked up): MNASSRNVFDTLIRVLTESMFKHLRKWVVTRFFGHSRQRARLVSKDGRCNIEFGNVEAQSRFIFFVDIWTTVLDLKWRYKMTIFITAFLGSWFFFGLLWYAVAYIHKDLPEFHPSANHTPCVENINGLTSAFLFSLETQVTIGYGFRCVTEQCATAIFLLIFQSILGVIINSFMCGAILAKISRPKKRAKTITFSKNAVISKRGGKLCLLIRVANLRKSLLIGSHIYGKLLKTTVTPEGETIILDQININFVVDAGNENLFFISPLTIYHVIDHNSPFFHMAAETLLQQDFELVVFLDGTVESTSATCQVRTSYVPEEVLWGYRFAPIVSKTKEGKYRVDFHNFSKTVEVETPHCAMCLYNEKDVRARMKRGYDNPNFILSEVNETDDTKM
# HSV augment: enhancers of HSV replication in host cells, fold increase, host cell viability. AID 1956, 2009. HSV replication augmentation in cells. maximum fold increase. 0.005% of 220,000 active; in the data active means maximum fold increase above about 1.5; inconclusive means no clear call, values can overlap the other calls; tested in PC3 cells
# Arbovirus anti: antivirals against arbovirus infection, primary screen, cell-based, full library, 10K replicate subset; inhibition, % at 10 µM; AID 1251, 2008; 0.37% of 200,000 active; arbovirus infection cell-based antiviral screen; in the data active means inhibition above about 30%
# The depositor's hits bear a star; i = inactive; ? = inconclusive; nt = no result given; ! = repeats disagree. Sampled rows, rich in hits. Any-hit rate of the full collection: about 2.1%.
SMILES,Calpain2 inh,HMGR II inh,ROMK mod,HSV augment,Arbovirus anti
Cc1ccc(CNC(=O)Cn2c(=O)c3sccc3n(Cc3ccc([N+](=O)[O-])cc3)c2=O)cc1,16.4,0.3,-0.0233,i,-10.7
Cc1ccc(C(=O)NNC(=O)c2ccc3ncccc3c2)cc1,51.8*,-3.6,-1.37,i,0.5
CCOC(=O)C1CCCN(Cc2ccccc2Cl)C1 (configuration not stated),30.7,-8.1,-0.744,i,87.7*
O=C(Nc1nnc(SCc2ccc(F)cc2)s1)c1ccc2c(c1)C(=O)N(c1ccccc1Cl)C2=O,-109.8,-7.3,1.24,i,43.8*
CCCC(CCC(=O)Nc1ccn(-c2ccccc2)n1)C(=O)O (configuration not stated),-1.5,nt,0.668,i,nt
CCC(C)(C)NC(=S)Nc1ccccc1C,16.7,0.6,-1.54,i,12.2
CC(C)C(C(=O)Nc1ccc2c(c1)OCCOCCOCCOCCO2)N1C(=O)c2ccccc2C1=O (configuration not stated),1.1,-0.8,0.553,i,3.2
Cc1ccccc1NC(=O)Cn1nnc(C(=O)NCc2ccco2)c1N,17.1,12.7*,2.33,i,-8.4
Cc1ccc(Nc2nc(N)c([N+](=O)[O-])c(N3CCOCC3)n2)cc1C,20.7,2.6,nt,i,51.2*
O=C1N/C(=C\c2ccsc2)C(=O)N1Cc1ccc(F)cc1,-9.7,0.3,0.247,i,-7.1
CNC(=S)N1CCN=C1Nc1nc(C)cc(C)n1,-1.8,-2.9,0.332,i,1.4
CCc1ccc(NC(=O)C(=O)NCCN2CCN(S(C)(=O)=O)CC2)cc1,-18.4,11.4*,-0.0156,i,2.6
Cn1cc([N+](=O)[O-])c(C(=O)Nc2ccc(-c3nc4ccccc4[nH]3)cc2)n1,-77.8,12.1*,nt,i,19.9
Cc1cccc2[nH]c(SCC(=O)N3CCOCC3)nc12,-6.6,11.4*,-0.463,i,-2.4
COc1ccc(C(=O)CSc2nc3[nH]ncc3c(=O)[nH]2)cc1,-2.3,-5.9,-0.401,i,3.5
CC(C)CCN(C(=S)NC(=O)C1CCCCC1)c1c(N)n(Cc2ccccc2)c(=O)[nH]c1=O,63.7*,-5.8,-2.05,i,31.8*
COc1ccc(NC(=O)Cn2nnc(C(=O)NCCc3ccc(OC)c(OC)c3)c2N)c(OC)c1,-5.4,-2.7,-0.485,i,8.5
CCOC(=O)c1cnn(-c2ccc(Cl)cc2)c1C1CCN(C(=O)OC(C)(C)C)CC1,16.9,-1.9,0.116,i,3.0
COC(=O)CNC(=O)C(Cc1ccccc1)NS(=O)(=O)c1ccc2c(c1)c(=O)n(C)c(=O)n2C (configuration not stated),-21.9,-2.4,-0.281,i,-2.4
Cc1onc(-c2ccccc2Cl)c1NC(=O)NCc1cccs1,-3.0,nt,nt,i,nt
CSc1nsc2nc(=O)c(/C=C3\C(C)=Nc4ccc(C)cc43)c(N)n12,-35.7,-2.4,0.508,i,20.4
N#Cc1ccc(-c2ccc(OCC(=O)NCCCN3CCCC3=O)cc2)cc1,-22.7,-0.2,-0.89,i,-24.4
Cc1ccccc1NC(=O)COC(=O)CCc1ccccc1,63.9*,-6.9,-0.306,i,11.9
CC(C)(Oc1ccc(Cl)cc1)C(=O)NC1=NN(c2ccccc2)C(=O)C1,-31.8,1.8,1.38,i,35.2*
CC(C)CNC(=S)NC1CC2CCC(C1)N2Cc1ccccc1 (configuration not stated),-8.8,-3.8,nt,i,0.8
SMILES,Calpain2 inh,HMGR II inh,ROMK mod,HSV augment,Arbovirus anti
Cc1cc(C)n2nc(SCc3nnc(SCc4ccccc4Cl)s3)nc2n1,50.1*,-4.2,0.28,i,8.1
COc1ccc(NC(=O)CC2C(=O)N(Cc3ccccc3)C(=S)N2CCN2CCOCC2)cc1 (configuration not stated),-13.3,11.0*,-0.624,i,-0.4
O=C(O)CCCN1C(=O)/C(=C\c2ccc(-c3nc4ccccc4s3)o2)SC1=S,9.6,nt,-0.00895,?,nt
CC(/C=C1\SC(=S)N(NC(=O)c2ccc(C)cc2)C1=O)=C\c1ccccc1,-13.7,-0.7,nt,i,-3.3
COc1ccc(C)cc1NC(=O)C(=O)NNC(=O)COc1ccc(Cl)cc1,-11.3,-3.9,7.13*,i,18.5
Cn1c(N)c(C(=O)COC(=O)CCC2CCCCC2)c(=O)n(C)c1=O,78.1*,1.4,1.31,i,-3.2
O=C(NCC1OCCCN1S(=O)(=O)c1cc(F)ccc1F)C(=O)NC1CCCCC1 (configuration not stated),-22.0,9.6*,0.0324,i,20.8
CC(=O)c1ccccc1OC(=O)CCN1C(=O)c2ccccc2C1=O,-25.2,13.1*,-0.934,i,-3.1
N#CCCn1cc(/C=N/N=C2\NC(=O)C(CC(=O)O)S2)c(-c2ccc(F)cc2)n1 (configuration not stated),-15.0,nt,nt,i,nt
COC(=O)c1ccccc1NC(=O)c1ccc(COc2ccc(C)c(C)c2)o1,17.3,-12.0,nt,i,48.0*
CCN1CCc2c(OCC(=O)N3CCCCC3)cccc2C1=O,21.7,-7.6,-0.0102,i,-4.6
Fc1ccc(CNc2nc(-c3ccccc3)nc3ccccc23)cc1,54.5*,0.0,0.711,i,-4.6
O=C1ON=C(c2ccc(Cl)cc2)/C1=C/c1ccc(O)cc1,26.6,-4.7,-1.51,i,-27.0
COc1cccc2[nH]c3c(N4CCc5ccccc5C4)ncnc3c12,-111.6,nt,-0.506,i,nt
CCCCc1nc2sc3c(=O)n(N)cnc3c2c2c1CCC2,-19.7,-5.4,-0.0125,i,-4.3
Cc1sc(-n2c(C)cc(/C=C3\SC(=S)NC3=O)c2C)c(C#N)c1C,-14.0,11.5*,2.03,i,-3.9
O=C(C1Cc2ccccc2CN1C(=O)c1ccccc1)N1CCN(c2ccccc2)CC1 (configuration not stated),-24.1,nt,0.0578,i,nt
O=C(CC1SCCNC1=O)Nc1ccc(F)c(Cl)c1 (configuration not stated),-10.2,15.7*,0.0279,i,-0.2
C=C(C)CNC(=S)N/N=C/c1ccc([N+](=O)[O-])cc1,40.8,-2.2,-0.243,i,11.0
Cc1ccc(NCC(=O)N/N=C/c2c[nH]c3ccccc23)cc1,70.0*,-9.3,0.991,i,12.6
Cc1nnc(SC(C)C)n(N)c1=O,-15.6,-3.1,1.66,i,3.1
COc1ccc(-n2c(O)c(/C=N/NS(=O)(=O)c3cc(C)ccc3C)c3ccccc3c2=O)cc1OC,-83.2,-0.9,nt,?,0.7
O=C(Nc1ccon1)c1ccc(N2CCCCC2)c([N+](=O)[O-])c1,-3.2,5.0,-0.088,i,-7.5
O=C(NNC(=O)c1ccc2ncccc2c1)c1ccc(Cl)cc1,8.4,1.2,-1.22,i,2.0
O=C(N/N=C/C(Cl)=C/c1ccccc1)c1cnccn1,-12.0,14.3*,nt,i,-7.6
CCn1c(=N)n(CC(O)c2ccco2)c2ccccc21 (configuration not stated),-7.5,-3.1,nt,i,5.4
O=S(=O)(NCc1csc(-c2cccs2)n1)c1cccc(C(F)(F)F)c1,3.6,nt,nt,i,nt
